Reference: PubChem BioAssay AID1159580 (chemical genetic matrix, 2015)
Values joined by “and” are separate entries in the source; they are usually repeats but may differ in a detail not shown here. Identical values can stand only once. Among all 5,500 compounds or so, about 2,000 (36%) were called active. Roughly 18% stayed inconclusive and do not appear here. Cut-off read from the data, not from the text of the source: active = normalized growth mostly below about 0.91 (no sharp cut-off); inconclusive = no clear call, values can overlap the other calls; inactive = mostly above about 0.92. Some of the results follow.

Assay: chemical genetic growth profiling, strain panel (AID 1159580);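 note: tested at 20 µM; growth read once vehicle control cultures reached saturation at 30 °C; 1 = growth at the plate median or of vehicle wells; lower values mean less growth of the strain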
Details: S. cerevisiae deletion strains, growth OD
[1] = locus YAL040C, strain CLN3, active compounds read low
[2] = locus YCL061C, strain MRC1 (second series), active compounds read low
[3] = locus YDR363W, strain ESC2, active compounds read low
[4] = locus YER002W, strain NOP16, active compounds read low
[5] = locus YJR075W, strain HOC1, active compounds read low
[6] = locus YMR307W, strain GAS1, active compounds read low
[7] = locus YNL153C, strain GIM3, active compounds read low
[8] = locus YNL175C, strain NOP13, active compounds read low
[9] = locus YNL197C, strain WHI3, active compounds read low
[10] = locus YNL224C, strain SQS1, active compounds read low
[11] = locus YNL322C, strain KRE1, active compounds read low
[12] = locus YOR083W, strain WHI5 (second series), active compounds read low
[13] = locus YPL241C, strain CIN2, active compounds read low
[14] = locus YAL013W, strain DEP1, active compounds read low

Measured: normalized growth

C[N+](C)(C)CCOC(=O)CCC(=O)OCC[N+](C)(C)C
inactive: [1] 0.988 | [2] 1.01 | locus YDR150W, strain NUM1, active compounds read low 1.02 | [3] 1.01 | [4] 1.01 | locus YGR229C, strain SMI1, active compounds read low 1.04 | [5] 0.992 | locus YMR263W, strain SAP30, active compounds read low 1 | [6] 1.03 | [7] 1.03 | [8] 1.01 | [9] 1.02 | [10] 1.01 | [11] 0.992 | [12] 1.02 | [13] 0.987

CNC(=O)OCC[N+](C)(C)C
inactive: [14] 0.99 | [1] 1 | [2] 0.992 | [3] 0.957 | [4] 0.968 | [5] 1.01 | locus YNL128W, strain TEP1, active compounds read low 1 | [7] 0.983 | [8] 0.973 | [9] 0.962 | [10] 0.989 | [12] 0.985

CC(=O)OCC[N+](C)(C)C
active: locus YAL026C, strain drs2, active compounds read low 1.1 [resistant] | locus YDR137W, strain rgp1, active compounds read low 1.55 [resistant] | locus YDR159W, strain sac3, active compounds read low 1.15 [resistant] | locus YDR195W, strain ref2 1.21 [resistant] | locus YLR221C, strain rsa3, active compounds read low 1.1 [resistant] | locus YLR262C, strain YPT6 (second series), active compounds read low 1.27 [resistant] | locus YNL248C, strain rpa49, active compounds read low 1.12 [resistant] | locus YOR144C, strain elg1, active compounds read low 1.09 [resistant] | locus YOR270C, strain vph1, active compounds read low 0.749 | locus YPL256C, strain CLN2, active compounds read low 1.24 [resistant] | locus YPR141C, strain kar3, active compounds read low 1.09 [resistant]
inactive: [14] 1.01 | locus YAL021C, strain ccr4, active compounds read low 1.03 | locus YAL030W, strain snc1, active compounds read low 1.02 | locus YBL061C, strain skt5, active compounds read low 1.03 | locus YBR009C, strain hhf1, active compounds read low 1.08 | locus YBR021W, strain FUR4, active compounds read low 1.06 | locus YBR023C, strain chs3, active compounds read low 1.05 | locus YBR171W, strain sec66, active compounds read low 0.999 | locus YBR229C, strain ROT2, active compounds read low 1.01 | locus YBR231C, strain swc5, active compounds read low 1.03 | locus YBR279W, strain paf1, active compounds read low 1.04 | locus YCL011C, strain gbp2, active compounds read low 1.07 | locus YCL016C, strain dcc1, active compounds read low 1.05 | locus YCL029C, strain bik1, active compounds read low 1.04 | locus YCL069W, strain vba3, active compounds read low 1.03 | locus YCR088W, strain abp1, active compounds read low 1.02 | locus YDL005C, strain med2, active compounds read low 1 | locus YDL035C, strain GPR1, active compounds read low 0.961 | locus YDL040C, strain nat1, active compounds read low 1.02 | locus YDL074C, strain BRE1, active compounds read low 0.965 | locus YDL101C, strain DUN1, active compounds read low 0.985 | locus YDL134C, strain PPH21, active compounds read low 0.986 | locus YDL185W, strain tfp1, active compounds read low 0.969 | locus YDL192W, strain arf1, active compounds read low 1.02 | locus YDR001C, strain nth1, active compounds read low 1.01 | locus YDR069C, strain doa4, active compounds read low 1 | locus YDR101C, strain arx1, active compounds read low 1.07 | locus YDR162C, strain NBP2, active compounds read low 0.948 | locus YDR297W, strain sur2, active compounds read low 1.02 | locus YDR318W, strain mcm21, active compounds read low 1.01 | locus YDR334W, strain swr1, active compounds read low 1.03 | locus YDR335W, strain msn5, active compounds read low 1 | locus YDR388W, active compounds read low 1.02 | locus YDR392W, strain spt3, active compounds read low 1.13 | locus YDR502C, strain sam2, active compounds read low 1.01 | locus YEL003W, strain gim4, active compounds read low 1.01 | locus YEL037C, strain rad23, active compounds read low 1.03 | locus YEL061C, strain CIN8 (second series), active compounds read low 1.03 | locus YEL061C, strain CIN8, active compounds read low 0.993 | locus YER015W, strain faa2, active compounds read low 1.07 | locus YER016W, strain bim1, active compounds read low 1.02 | locus YER110C, active compounds read low 1.01 | locus YER111C, strain swi4, active compounds read low 1.02 | locus YER155C, strain BEM2 (second series), active compounds read low 1.11 | locus YER155C, strain BEM2, active compounds read low 1.02 | locus YER167W, strain BCK2, active compounds read low 1.01 | locus YFR010W, strain ubp6, active compounds read low 1.01 | locus YGL078C, strain dbp3, active compounds read low 1.03 | locus YGL086W, strain mad1, active compounds read low 1.01 | locus YGL167C, strain pmr1, active compounds read low 1.01 | locus YGL173C, strain kem1, active compounds read low 1.02 | locus YGL227W, strain vid30, active compounds read low 1.02 | locus YGL240W, strain doc1, active compounds read low 1.11 | locus YGL248W, strain PDE1, active compounds read low 0.99 | locus YGL253W, strain hxk2, active compounds read low 1.03 | locus YGR135W, strain pre9, active compounds read low 0.996 | locus YGR252W, strain gcn5, active compounds read low 0.943 | locus YHR013C, strain ard1, active compounds read low 1.11 | locus YHR027C, strain rpn1, active compounds read low 1.02 | locus YHR030C, strain SLT2, active compounds read low 1.01 and 1.08 | locus YHR079C, strain IRE1 (second series), active compounds read low 1.02 | locus YHR079C, strain IRE1, active compounds read low 1.1 | locus YHR094C, strain hxt1, active compounds read low 1.02 | locus YHR129C, strain ARP1, active compounds read low 1.01 | locus YHR142W, strain chs7, active compounds read low 1.1 | locus YHR200W, strain rpn10, active compounds read low 1.02 | locus YIL066C, strain RNR3, active compounds read low 0.988 | locus YIL073C, strain SPO22, active compounds read low 0.973 | locus YIL125W, strain kgd1, active compounds read low 1.03 | locus YIR030C, strain dcg1, active compounds read low 1.06 | locus YJL092W, strain hpr5, active compounds read low 1.02 | locus YJL095W, strain BCK1 (second series), active compounds read low 1.02 | locus YJL095W, strain BCK1, active compounds read low 0.928 and 1.07 | locus YJL115W, strain asf1, active compounds read low 1.03 | locus YJL129C, strain trk1, active compounds read low 1.09 | locus YJL134W, strain LCB3, active compounds read low 1.02 | locus YJL154C, strain vps35, active compounds read low 1.03 | locus YJL164C, strain tpk1, active compounds read low 1.05 | locus YJL166W, strain qcr8, active compounds read low 1.04 | locus YJL168C, strain set2, active compounds read low 1.03 | locus YJL187C, strain SWE1 (second series), active compounds read low 0.951 | locus YJL187C, strain SWE1, active compounds read low 1.02 | locus YJR043C, strain POL32, active compounds read low 0.994 | locus YJR066W, strain TOR1, active compounds read low 1.03 | [5] 0.978 | locus YKL009W, strain mrt4, active compounds read low 0.945 | locus YKL068W, active compounds read low 1.01 | locus YKL085W, strain MDH1 (second series), active compounds read low 1.01 | locus YKL085W, strain MDH1, active compounds read low 1.01 | locus YKL160W, strain elf1, active compounds read low 1.03 | locus YKR001C, strain vps1, active compounds read low 0.975 | locus YKR026C, strain gcn3, active compounds read low 1.03 | locus YKR091W, strain srl3, active compounds read low 1.02 | locus YLL001W, strain dnm1, active compounds read low 1.02 | locus YLL026W, active compounds read low 1.03 | locus YLL041C, strain sdh2, active compounds read low 1.02 | locus YLR027C, strain aat2, active compounds read low 1.02 | locus YLR039C, strain RIC1, active compounds read low 0.756 | locus YLR058C, strain SHM2, active compounds read low 0.972 | locus YLR102C, strain apc9, active compounds read low 1.01 | locus YLR113W, strain HOG1, active compounds read low 1.14 | locus YLR258W, strain gsy2, active compounds read low 1.04 | locus YLR262C, strain YPT6, active compounds read low 0.801 | locus YLR268W, strain sec22, active compounds read low 0.967 | locus YLR320W, strain mms22, active compounds read low 1.1 | locus YLR330W, strain CHS5, active compounds read low 0.998 | locus YLR342W, strain FKS1 (second series), active compounds read low 0.986 | locus YLR342W, strain FKS1, active compounds read low 1.01 | locus YLR357W, strain rsc2, active compounds read low 1.12 | locus YLR370C, strain arc18, active compounds read low 1.03 | locus YLR371W, strain rom2, active compounds read low 1.08 | locus YLR384C, strain iki3, active compounds read low 1.02 | locus YLR418C, strain cdc73, active compounds read low 0.99 | locus YML016C, strain PPZ1, active compounds read low 0.993 | locus YML032C, strain rad52, active compounds read low 0.918 | locus YML120C, strain ndi1, active compounds read low 1.04 | locus YML124C, strain tub3, active compounds read low 1 | locus YMR058W, strain fet3, active compounds read low 1.05 | locus YMR078C, strain ctf18, active compounds read low 1.02 | locus YMR125W, strain sto1, active compounds read low 1.05 | locus YMR129W, active compounds read low 1.02 | locus YMR205C, strain PFK2, active compounds read low 1.08 | locus YMR223W, strain ubp8, active compounds read low 0.978 | locus YMR231W, strain pep5, active compounds read low 0.993 | [6] 1.07 | locus YNL067W, strain RPL9B, active compounds read low 0.961 | locus YNL071W, strain lat1, active compounds read low 1.04 | locus YNL183C, strain NPR1, active compounds read low 1.04 | locus YNL209W, strain ssb2, active compounds read low 1.02 | locus YNL233W, strain BNI4, active compounds read low 0.973 | locus YNL250W, strain rad50, active compounds read low 1.02 | locus YNL271C, strain bni1, active compounds read low 1.01 | locus YNL298W, strain CLA4, active compounds read low 1.01 | locus YNL307C, strain MCK1, active compounds read low 1.03 | locus YNL322C, strain KRE1 (second series), active compounds read low 1.07 | [11] 1.02 | locus YNR049C, strain mso1, active compounds read low 1.01 | locus YNR052C, strain pop2, active compounds read low 1.02 | locus YOL012C, strain htz1 1.26 | locus YOL147C, strain pex11, active compounds read low 1.03 | locus YOR001W, strain rrp6, active compounds read low 0.99 | locus YOR061W, strain CKA2, active compounds read low 0.994 | locus YOR069W, strain VPS5, active compounds read low 1.01 | locus YOR070C, strain gyp1, active compounds read low 1.02 | locus YOR080W, strain dia2, active compounds read low 1.02 | locus YOR083W, strain WHI5, active compounds read low 1.05 | locus YOR106W, strain vam3, active compounds read low 1.08 | locus YOR136W, strain idh2, active compounds read low 1.02 | locus YOR184W, strain ser1, active compounds read low 0.988 | locus YOR231W, strain MKK1, active compounds read low 1.08 | locus YOR265W, strain rbl2, active compounds read low 1.02 | locus YOR290C, strain snf2, active compounds read low 1.06 | locus YOR316C, strain cot1, active compounds read low 1.01 | locus YPL051W, strain arl3, active compounds read low 1.05 | locus YPL055C, strain LGE1, active compounds read low 0.982 | locus YPL078C, strain atp4, active compounds read low 1.04 | locus YPL106C, strain sse1, active compounds read low 1.02 | locus YPL240C, strain hsp82, active compounds read low 1.01 | [13] 1 | locus YPR119W, strain clb2, active compounds read low 1.01 | locus YPR163C, strain tif3, active compounds read low 1.01 | locus YPR167C, strain met16, active compounds read low 1.03 | strain wtn01, active compounds read low 0.996
